For 39 sequences, sensor-assay potency score (higher = more potent) results are on record in the OligoGym collection.
Note: reference of the scale not given here.

In the first assay the target is FAM73A. The assay is described as follows: pooled miR-30 sensor sort-seq; sequence = guide strand. As to conditions: shRNA.
Sequence TGTACTTGAATAGCGCACCTTC gave a sensor-assay potency score (higher = more potent) of 0.381.

On to TAGCATAGTTACAAACTTGAGA, for which the sensor-assay potency score (higher = more potent) is -0.258.

TATCTTTATCAATATCATCAGC came in with a sensor-assay potency score (higher = more potent) of -1.22.

Sequence TAATATCATCTTCATCTGCTTT showed a sensor-assay potency score (higher = more potent) of -0.807.

On to TAGACAACTACTTGTATGCCTC, for which the sensor-assay potency score (higher = more potent) was -0.255.

For TTAAGTATAAGTTCTCTGGAGT, the sensor-assay potency score (higher = more potent) is -0.00837.

Consider AACAACTTGAACCTTTGTCTGA, for which the sensor-assay potency score (higher = more potent) is -0.33.

TTCTGTTTCAGCACCGACCAAC showed a sensor-assay potency score (higher = more potent) of -0.471.

Sequence TTGAATAGCGCACCTTCTCAAA registered a sensor-assay potency score (higher = more potent) of -1.12.

On to TTTAATATCATCTTCATCTGCT, for which the sensor-assay potency score (higher = more potent) was 0.76.

In another assay the target is FAM75A3. The assay is described as above. The settings on record: shRNA.
In the case of TGGTGATTCGTCCTGAAGCTGC, the sensor-assay potency score (higher = more potent) was -1.37.

In turn, TTCGTCCTGAAGCTGCATCAGA showed a sensor-assay potency score (higher = more potent) of -0.939.

As for TAAACTTCTCACTCTTGTGAAT, the sensor-assay potency score (higher = more potent) is -1.14.

TGATTCGTCCTGAAGCTGCATC displayed a sensor-assay potency score (higher = more potent) of -0.869.

Sequence AAATTCACTAACAACCTCCTCC displayed a sensor-assay potency score (higher = more potent) of 0.396.

Take TTCACTAACAACCTCCTCCATA: the sensor-assay potency score (higher = more potent) was -0.534.

A further assay concerns the target FAM89B. Described as above. The settings on record: shRNA.
TGTAGTCCTGGATTGACTCGTA came in with a sensor-assay potency score (higher = more potent) of -0.175.

TAGTCCTGGATTGACTCGTACA gave a sensor-assay potency score (higher = more potent) of -1.39.

TGGATTGACTCGTACAGGCCCC displayed a sensor-assay potency score (higher = more potent) of -0.992.

Regarding ATCGGGAGGCTCCTCGTCGTCA, the sensor-assay potency score (higher = more potent) was -1.39.

The sequence TTGCGCAGCGCGGCCAGCGCTG yielded a sensor-assay potency score (higher = more potent) of -1.52.

Regarding TCAGGTCTTGGCACAGGTGTTT, the sensor-assay potency score (higher = more potent) is -0.832.

TGACAGGACGACGCGGGCCGGC: the sensor-assay potency score (higher = more potent) was -1.62.

TTTGTAGTCCTGGATTGACTCG yielded a sensor-assay potency score (higher = more potent) of -1.36.

On to TTAAGGAGGCCGCTGAGGCCGC, for which the sensor-assay potency score (higher = more potent) is -1.49.

In the case of TTGTAGTCCTGGATTGACTCGT, the sensor-assay potency score (higher = more potent) is 0.301.

AACATCTCCTTGCGCAGCGCGG showed a sensor-assay potency score (higher = more potent) of -1.39.

Consider TCCTGGATTGACTCGTACAGGC, for which the sensor-assay potency score (higher = more potent) was -1.73.

In a further assay the target is FAM9C. The assay is described as above. As to conditions: shRNA.
With TTTTGCAATCTTTTCAATCCTT, the sensor-assay potency score (higher = more potent) is 0.00533.

With TAACTAAACACTGTCATGTGGT, the sensor-assay potency score (higher = more potent) amounted to 0.0242.

Consider ATCAGTTACATCTCCCTCCTTT, for which the sensor-assay potency score (higher = more potent) is -0.105.

Turning to TTACTGGATCCTTTCCTGCAAG, the sensor-assay potency score (higher = more potent) is -1.19.

In the case of TTAACTAAACACTGTCATGTGG, the sensor-assay potency score (higher = more potent) was 0.189.

Turning to TAACAGGTTTTCTTTCCTCATG, the sensor-assay potency score (higher = more potent) was -1.34.

In turn, TATTTTAATTTGTTCTTCCTTT registered a sensor-assay potency score (higher = more potent) of -0.236.

AATATCTTCTAGCTCCTTGGTA had a sensor-assay potency score (higher = more potent) of -0.174.

With TTTGCAATCTTTTCAATCCTTT, the sensor-assay potency score (higher = more potent) was -0.0948.

The sequence AACATTTTTAATTCTGTTCTTT yielded a sensor-assay potency score (higher = more potent) of -0.182.

In turn, ATTCTGTTCTTTATTTCGCTGC returned a sensor-assay potency score (higher = more potent) of -0.428.
